Test results published in PubChem BioAssay (NCI).
Compounds without any hit were thinned out: in the full panel of roughly 83,000, 20% have a hit.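 Method: cells in 96-well plates; compound added at one concentration; 48 h incubation; percent growth measured; values under 10 scored active.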 Activity calls are given as the source filed them.

What was measured:
Test in all cases: NCI-60 one-dose screen, 48 h (100 = growth as untreated, 0 = no growth, -100 = all killed)
HCT-15 colon = details: 10 µM unless noted
HT29 colon = details: 10 µM unless noted
SNB-75 CNS = details: 10 µM unless noted
SNB-19 CNS = details: 10 µM unless noted
U251 CNS = details: 10 µM unless noted
PC-3 prostate = details: 10 µM unless noted
SK-MEL-5 melanoma = details: 10 µM unless noted
UACC-62 melanoma = details: 10 µM unless noted
LOX IMVI melanoma = details: 10 µM
SK-MEL-28 melanoma = details: 10 µM unless noted
SK-MEL-2 melanoma = details: 10 µM unless noted
EKVX NSCLC = details: 10 µM unless noted
SN12C renal = details: 10 µM unless noted
UO-31 renal = details: 10 µM unless noted
TK-10 renal = details: 10 µM unless noted
ACHN renal = details: 10 µM unless noted
CAKI-1 renal = details: 10 µM unless noted
A498 renal = details: 10 µM unless noted
CCRF-CEM leukemia = details: 10 µM unless noted
MOLT-4 leukemia = details: 10 µM unless noted

Measured: growth

Nc1nc(N)c2cc(Sc3cccc(C(F)(F)F)c3)ccc2n1
inactive: HCT-15 colon 24.3% | HT29 colon 14.5% | SNB-75 CNS 42.7% | SNB-19 CNS 34.6% | U251 CNS 19.2% | PC-3 prostate 28.3% | SK-MEL-5 melanoma 21.4% | UACC-62 melanoma 30.3% | LOX IMVI melanoma 17.4% | SK-MEL-28 melanoma 58.4% | SK-MEL-2 melanoma 68.5% | EKVX NSCLC 23.7% | SN12C renal 26.5% | UO-31 renal 21.3% | TK-10 renal 43.5% | ACHN renal 26.6% | A498 renal 54% | CCRF-CEM leukemia 33.2% | MOLT-4 leukemia 14.3%
active: CAKI-1 renal 9.5%

O=C1c2ccccc2Cc2cccc(Cl)c21
inactive: HCT-15 colon 97.4% | HT29 colon 87.7% | SNB-75 CNS 117% | SNB-19 CNS 100% | U251 CNS 101% | PC-3 prostate 92.9% | SK-MEL-5 melanoma 96.2% | UACC-62 melanoma 98.9% | LOX IMVI melanoma 93.9% | SK-MEL-28 melanoma 101% | SK-MEL-2 melanoma 87.5% | EKVX NSCLC 104% | SN12C renal 97.3% | UO-31 renal 82.9% | TK-10 renal 89.6% | ACHN renal 98.9% | CAKI-1 renal 99.1% | A498 renal 64.3% | CCRF-CEM leukemia 98.8% | MOLT-4 leukemia 39.6%

OC(c1cc(-c2ccc(Cl)cc2)nc2c(Cl)cccc12)C1CCCCN1 (stereo unspecified)
active: HCT-15 colon -58.1% | HT29 colon -86.3% | SNB-75 CNS -81.2% | SNB-19 CNS -69.9% | U251 CNS -89% | PC-3 prostate -94.4% | SK-MEL-5 melanoma -0.885% | UACC-62 melanoma -75.9% | LOX IMVI melanoma -76.6% | SK-MEL-28 melanoma -94.6% | SK-MEL-2 melanoma -91% | EKVX NSCLC -32.9% | SN12C renal -70.3% | UO-31 renal -74.5% | TK-10 renal -75.9% | ACHN renal -65.3% | CAKI-1 renal -72.5% | A498 renal 9.48% | CCRF-CEM leukemia -59.1% | MOLT-4 leukemia -57.5%

O=C(c1ccccc1)C(Br)[N+](=O)[O-] (stereo unspecified)
inactive: HCT-15 colon 78.1% | HT29 colon 90.5% | SNB-75 CNS 86.3% | SNB-19 CNS 102% | U251 CNS 84.2% | PC-3 prostate 89.4% | SK-MEL-5 melanoma 102% | UACC-62 melanoma 89.8% | LOX IMVI melanoma 80.5% | SK-MEL-28 melanoma 106% | SK-MEL-2 melanoma 97.5% | EKVX NSCLC 96.5% | SN12C renal 103% | UO-31 renal 80.8% | TK-10 renal 106% | ACHN renal 86.8% | CAKI-1 renal 93% | A498 renal 101% | CCRF-CEM leukemia 24.8% | MOLT-4 leukemia 20.6%

Cc1cc(I)nc2ccccc12
inactive: HCT-15 colon 105% | HT29 colon 109% | SNB-75 CNS 99.7% | SNB-19 CNS 107% | U251 CNS 110% | PC-3 prostate 96.8% | SK-MEL-5 melanoma 104% | UACC-62 melanoma 117% | LOX IMVI melanoma 100% | SK-MEL-28 melanoma 112% | SK-MEL-2 melanoma 110% | EKVX NSCLC 101% | SN12C renal 109% | UO-31 renal 91.7% | TK-10 renal 113% | CAKI-1 renal 98.7% | A498 renal 117% | CCRF-CEM leukemia 92.2% | MOLT-4 leukemia 101%

O=C(c1ccc(O)c(Br)c1)c1ccc(O)c(Br)c1
inactive: HCT-15 colon 104% | HT29 colon 114% | SNB-75 CNS 94.9% | SNB-19 CNS 94.3% | U251 CNS 109% | PC-3 prostate 101% | SK-MEL-5 melanoma 99.4% | UACC-62 melanoma 97.1% | LOX IMVI melanoma 108% | SK-MEL-28 melanoma 110% | SK-MEL-2 melanoma 105% | EKVX NSCLC 112% | SN12C renal 94.4% | UO-31 renal 98.5% | TK-10 renal 99.4% | ACHN renal 102% | CAKI-1 renal 119% | A498 renal 93.9% | CCRF-CEM leukemia 109%

Oc1ccc2ccccc2c1N=Nc1nccs1
active: U251 CNS 4.79% | UACC-62 melanoma 0.0083% | LOX IMVI melanoma 5.25% | EKVX NSCLC -9.54% | TK-10 renal -14% | CAKI-1 renal -31.1% | CCRF-CEM leukemia -7.19% | MOLT-4 leukemia -4.26%
inactive: HCT-15 colon 24% | HT29 colon 34.7% | SNB-75 CNS 43.3% | SNB-19 CNS 74.2% | PC-3 prostate 35.4% | SK-MEL-5 melanoma 74.7% | SK-MEL-28 melanoma 38.1% | SK-MEL-2 melanoma 153% | SN12C renal 34.4% | UO-31 renal 59.3% | A498 renal 136%

COc1c(C)c2c(c(O)c1C/C=C(\C)CCC(=O)O)C(=O)OC2
inactive: HCT-15 colon 20.7% | HT29 colon 13.3% | SNB-75 CNS 48.1% | SNB-19 CNS 42.3% | U251 CNS 18.3% | PC-3 prostate 40.3% | SK-MEL-5 melanoma 23.6% | UACC-62 melanoma 41.7% | LOX IMVI melanoma 12.1% | SK-MEL-28 melanoma 31.3% | SK-MEL-2 melanoma 43.8% | EKVX NSCLC 48.2% | SN12C renal 34.4% | UO-31 renal 27.9% | TK-10 renal 42% | A498 renal 61.7% | CCRF-CEM leukemia 26.1% | MOLT-4 leukemia 25.9%
active: CAKI-1 renal 6.69%
